Drawing on PubChem BioAssay (NCI), this text covers growth for 40 compounds.

About 83,000 compounds went through this panel and 20% of them were active in at least one assay; those are over-represented in the sample as a whole.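 Results are percent growth after 48 hours of single-concentration exposure. 100 means growth as in untreated cells, lower positive values show inhibition; negative values down to -100 show cell death.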 Calls of active or inactive are those of the source.

The experiment has as its system COLO 205 colon. The experiment in a line: NCI-60 one-dose screen, 48 h (100 = growth as untreated, 0 = no growth, -100 = all killed). The following applies: 10 µM unless noted. As for the experimental part:
Cells are grown in 96 well plates and exposed to the test compound for 48 hours. Compounds are tested at a single concentration, which is 10^-5 M for most compounds. The reported endpoint is percent growth (GI% or GIPRCNT), where numbers from 0 - 100% represent growth inhibition, and numbers from -100% - 0 represent cell death. For example, a value of 40 represents 60% growth inhibition. A value of 0 means no net growth occurred over the course of the experiment. A value of -40 indicates 40% of cells at the beginning of the experiment died by the end of the experiment. A value of -100 means all cells are dead at the end of the experiment.
NCI-60 Human Tumor Cell Lines Screen was performed using the standard one-dose NCI protocol, which is described in more detail at https://dtp.cancer.gov/discovery_development/nci-60/default.htm.
Compounds with GIPRCNT values below 10 were considered active. Activity score was based on GIPRCNT using the following formula: […]
Score is 0 for GIPRCNT values of 100 or above, 50 for GIPRCNT values of 0, and 100 for GIPRCNT values of -100.
Take `COc1cc(/C=C/C(=O)c2ccc(F)cc2)ccc1OCCCCOc1ccc(/C=C/C(=O)c2c(C)nc3ccccc3c2C)cc1OC`: the growth was 119% (inactive). In the case of `O=C(C[C@]1(O)C(=O)Nc2ccccc21)c1cccc(C(F)(F)F)c1`, the growth was 89.5% (inactive).

`O=C1/C(=C/c2cn(-c3ccccc3)nc2-c2ccccc2)SC(=S)N1C1CCCCC1`: the growth is 117% (inactive). As for `COc1ccc(C/C(C)=C(/c2ccc(OCCN(C)C)cc2)c2ccc(OC(=O)NCc3ccccc3)cc2)cc1`, the growth is 20.4% (inactive).

With `Cc1cc(N2CCCCC2)cc(C)c1-c1csc(NC(=O)c2ccncc2)n1`, the growth is 60.6% (inactive). For the compound `CCn1cc(C(=O)O)c(=O)c2cc(F)c(N3CCN(CC(=O)Nc4ccc(S(=O)(=O)Nc5nccc(C)n5)cc4)C(C)C3)c(F)c21` (stereo not given), the growth is 118% (inactive). The figure for `O=C(COc1ccc(-c2nc3cc(Cl)c(Cl)cc3[nH]2)cc1)N=Nc1c(O)[nH]c2ccc(Cl)cc12` is 56.2% (inactive).

With `Cn1ccnc1C(=O)/C=C/c1ccc(C(=O)Nc2ccccc2O)cc1`, the growth was 56.5% (inactive).

As for `CCOC(=O)c1c(NC(=O)c2cccc(C(F)(F)F)c2)sc2c(CN(C)C)c(O)ccc12`, the growth was 19% (inactive). `COC(=O)[C@]12CCC(C)(C)C[C@H]1[C@H]1/C(=N/OCCc3nn[nH]n3)C[C@@H]3[C@@]4(C)CC[C@H](OC(C)=O)C(C)(C)[C@@H]4CC[C@@]3(C)[C@]1(C)CC2`: the growth is 41.4% (inactive). `CCOC(=O)n1ccn(C)c1=S`: the growth was 31.9% (inactive). Turning to `Oc1ccc(Cl)cc1/C=N\NC(=S)N/N=C/c1cc(Cl)ccc1O`, the growth is 41.5% (inactive). As for `COC(=O)c1cc(N=C2NC(=O)/C(=C/C=C/c3ccccc3)S2)ccc1O`, the growth was 9.95% (active).

Regarding `CC(=O)Oc1ccc(N2C(=O)C(Cl)=C(Nc3cccc(C(F)(F)F)c3)C2=O)cc1`, the growth is 93.4% (inactive). With `O=C(c1ccccc1)c1ccc(C2CCCCC2)cc1` the figure was 101% (inactive). The figure for `CC1OC(n2c3ccccc3c3c4c(c5c6ccccc6[nH]c5c32)C(=O)N(CCN2CCCC2)C4=O)CC(O)C1O` (stereo not given) is 24.8% (inactive); for `Cc1nc2sc(C(=O)Nc3cccc(Br)c3)c(N)c2cc1C(O)c1ccccc1` (stereo not given) it is 16.6% (inactive). The figure for `COc1ccc(C2=C(Br)C(=O)c3nc(C)ccc3C2=O)cc1` is 0.376% (active); for `CCCC/C=C/[C@@H]1C[C@H]1CCO` it is 100% (inactive).

As for `O=C(CN1CCCCC1)Nc1nc(-c2cc3ccccc3oc2=O)cs1`, the growth is 116% (inactive). With `CC(=O)c1c(C)nc(SCC(=O)Nc2cccc(O)c2)n1-c1ccc(Cl)cc1`, the growth is 118% (inactive).

On to `CC(=O)N1N=C(c2ccc(Nc3nc(Nc4ccccc4)nc(Nc4ccccc4)n3)cc2)CC1c1ccccc1` (stereo not given), for which the growth is 68.5% (inactive). Turning to `COc1ccc(OC)c(/C=N/Nc2ncnc3c2c(C)nn3C)c1`, the growth is 102% (inactive). As to `N#Cc1c(-c2ccc(Cl)cc2)nc(NN2C(=O)c3ccccc3C2=O)nc1N1CCOCC1`, the growth is 110% (inactive). With `COC(=O)CC[C@@H]1O[C@@H](c2cccc(C(F)(F)F)c2)[C@@H](O)[C@H]1O` the figure was 108% (inactive); with `CCOC(=O)c1cc(C)n(-c2ccc(C(=O)O)cc2)c1C`, 89.8% (inactive); with `COc1ccc(C2=C(Nc3ccc(C(=O)Nc4ccccc4)cc3)C(=O)N(C)C2=O)cc1`, 105% (inactive). `CCOC(=O)C1=C(N)Oc2c(sc3c(F)cccc23)C1c1ccc(O)cc1` (stereo not given): the growth was 79.5% (inactive). The figure for `O=C(O)CCCN1C(=O)/C(=C/c2cn(-c3ccccc3)nc2-c2ccc([N+](=O)[O-])cc2)SC1=S` is 103% (inactive); for `COc1ccc(C(=O)/C=C/c2c(C(F)(F)F)nc3ccccn23)cc1OC` it is -1.6% (active). In the case of `Cc1cc(=O)n(C(=O)Nc2ccccc2Cl)c2cc(O)ccc12`, the growth is 100% (inactive). The figure for `NS(=O)(=O)c1ccc(N=Nc2c(O)n(Cc3ccccc3)c3ccc(Cl)cc23)cc1` is 94.3% (inactive); for `CCn1c(SCC(=O)N/N=C(\C)c2ccc(Cl)cc2)nc2c1c(=O)n(C)c(=O)n2C` it is 107% (inactive); for `O=C1/C=C/[C@@H](O)[C@@H]2C[C@@H](O)C[C@H]2/C=C/CCC[C@H](CCc2ccccc2)O1` it is -72.5% (active).

For `COc1ccc(-c2noc(C(=O)O)c2-c2cc(OC)c(OC)c(OC)c2)cc1`, the growth is 6.75% (active). For `O=CN1N=C(c2cccc(Nc3ccnc4cc(Cl)ccc34)c2)CC1c1ccccc1` (stereo not given), the growth is -40.9% (active). With `O=S(=O)(NCCNc1nccc(-c2c(-c3ccc(F)c(O)c3)nc3sccn23)n1)c1ccc(O)cc1` the figure was 34.7% (inactive). With `COC(=O)CC[C@H](C)[C@H]1CC[C@H]2[C@@H]3CC[C@@H]4CC5(CC[C@]4(C)[C@H]3CC(=O)[C@]12C)Nc1ccccc1NC5=NC(C)(C)C` (stereo not given in full) the figure was 66.4% (inactive); with `COc1cc2nc3cc([N+](=O)[O-])ccc3c(NCCNCC(C)O)c2cc1OC` (stereo not given), -76.6% (active); with `CC(C)(Sc1cc(C(C)(C)C)c(OC(=O)CCCC(=O)O)c(C(C)(C)C)c1)Sc1cc(C(C)(C)C)c(OC(=O)CCCC(=O)O)c(C(C)(C)C)c1`, 58.4% (inactive).
